Results taken from the supplement of paper PMC5641865, “A screen for kinase inhibitors identifies antimicrobial imidazopyridine aminofurazans as specific inhibitors of the Listeria monocytogenes PASTA kinase PrkA” (The Journal of Biological Chemistry, 2017).
± gives the standard deviation of the averaged measurements.

system: Listeria monocytogenes 10403S; assay: growth inhibition relative to ceftriaxone-alone control; higher = stronger potentiation of ceftriaxone growth inhibition; conditions: 10 µM; ceftriaxone 1 ug/ml; 12 h
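Further: End-point A600 read in BHI broth at 37 °C with 2% DMSO, inhibition computed as (1 − OD with compound plus ceftriaxone ÷ OD with ceftriaxone only) × 100.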

| Structure (SMILES) | growth inhibition |
| --- | --- |
| CCn1c(-c2nonc2N)nc2c(C#CC(C)(C)O)nc(CN3CCCC3)cc21 | 4.95 ± 5.7% |
| C[C@]1(O)C[C@@H](c2nc(-c3ccc4ccc(-c5ccccc5)nc4c3)c3c(N)nccn32)C1 [Linsitinib (OSI-906)] | 56.8 ± 25% |
| CC(=O)NCC(=O)N1[C@@H]2CC[C@H]1c1ccc(Nc3ncc(C(F)(F)F)c(NC4CCC4)n3)cc12 | 52 ± 46% |
| Cc1nnc(-c2cccc(-c3ccc(C(=O)NCC4CC4)cc3)c2)o1 | 3.5 ± 10% |
| Cc1cc(O)cc(C)c1/C=C/c1cncc(C(=O)OC(C)(C)C)c1 | -0.285 ± 0.11% |
| COC(=O)Nc1nc2cc(Oc3ccc(NC(=O)Nc4cccc(C(=O)O)c4)cc3)ccc2[nH]1 | 7.27 ± 7.2% |
| COc1cc2c(Oc3ccc(NC(=O)C4(C(=O)Nc5ccc(F)cc5)CC4)cc3F)ccnc2cc1OCCCN1CCOCC1 | 80.2 ± 4.3% |
| CC(C)(C)c1cnc(CSc2cnc(NC(=O)C3CCNCC3)s2)o1 | 29.5 ± 24% |
| COc1ccc(-c2oc3ncnc(N)c3c2-c2ccc(NC(=O)Nc3cc(C(F)(F)F)ccc3F)cc2)cc1 | -3.49 ± 7.6% |
| C/C(Nc1ccc(S(N)(=O)=O)cc1)=C1/C(=O)Nc2ccccc21 | -3.55 ± 0.8% |
| Cc1ccc(NC(=O)c2ccc(CN3CCN(C)CC3)cc2)cc1Nc1nc(-c2cccnc2)cs1 [Masitinib (AB1010)] | 36.7 ± 26% |
| CC1=C(C(=O)Nc2ccc3[nH]ncc3c2)C(c2ccc(Cl)c(Cl)c2)CC(=O)N1 (stereo not drawn) | -13 ± 9.9% |
| CS(=O)(=O)N1CCN(Cc2cc3nc(-c4cccc5[nH]ncc45)nc(N4CCOCC4)c3s2)CC1 | 25.2 ± 21% |
| C[C@@H]1COC(Nc2ccc3ncnc(Nc4ccc(OCc5nccs5)c(Cl)c4)c3c2)=N1 | 70.8 ± 5% |
| CC1=C(C(=O)Nc2cc(Cl)c3[nH]ncc3c2)C(c2ccc(C(F)(F)F)cc2)CC(=O)N1 (stereo not drawn) | -4.67 ± 5.5% |
| COC(=O)Nc1nc2cc(Oc3ccc(NC(=O)Nc4ccccc4)cc3)ccc2[nH]1 | 8.77 ± 1.8% |
| Cc1ccc(C(=O)NC2CCCCC2)cc1-c1ccc(C(=O)NCC2CC2)cc1 | -1.78 ± 6.1% |
| COc1cc2ncn(-c3cc(OCc4ccccc4C(F)(F)F)c(C(N)=O)s3)c2cc1OC | -2.24 ± 0.56% |
| Cc1ccc(NC(=O)CC2CC2)cc1-c1ccc(C(=O)NCC2CC2)cc1 | -0.462 ± 0.33% |

| Structure (SMILES) | growth inhibition |
| --- | --- |
| COc1cc2ncnc(Nc3cccc(Cl)c3)c2cc1OC [AG-1478 (Tyrphostin AG-1478)] | 31.5 ± 11% |
| COC(=O)Nc1nc2ccc(S(=O)(=O)c3ccc(NC(=O)Nc4cc(C(F)(F)F)ccc4F)cc3)cc2[nH]1 | -13.3 ± 8.2% |
| Cn1cc(-c2ccc3nnc(Sc4ccc5ncccc5c4)n3n2)cn1 | 18 ± 20% |
| O=C(Cc1ccc(-c2ccc(OCCN3CCOCC3)cc2)cn1)NCc1ccccc1 | 33.6 ± 8.5% |
| CN1CCC(n2cnc(-c3ccc(F)cc3)c2-c2ccnc(NCCO)n2)CC1 | -2.88 ± 2.5% |
| CCCN1CCC=C(c2ccc(Nc3nc(Nc4ccccc4C(N)=O)c4cc[nH]c4n3)c(C)c2)C1 | -7.58 ± 1.9% |
| c1ccc(-c2n[nH]cc2-c2ccnc(-c3ccc(OCCn4ccnc4)cc3)c2)nc1 | -3.25 ± 8% |
| Cn1cc(-c2ccc3ncc(Cc4ccc5ncccc5c4)n3n2)cn1 | -1.22 ± 3.1% |
| CCn1c(-c2nonc2N)nc2cnc(Oc3cccc(NC(=O)c4ccc(OCCN5CCOCC5)cc4)c3)cc21 | 0.09 ± 1.7% |
| COc1cc2c(cc1Nc1nc(N3CCc4ccccc43)c3cc[nH]c3n1)N(C(=O)CN(C)C)CC2 | 7.28 ± 0.39% |
| CC[C@@H]1C(=O)N(C)c2cnc(Nc3ccc(C(=O)NC4CCN(C)CC4)cc3OC)nc2N1C1CCCC1 | 41.8 ± 45% |
| CS(=O)(=O)Nc1ccc(-c2ccc3c(NC(=O)C4CC4)n[nH]c3c2)cc1 | 38.6 ± 43% |
| COC(=O)Nc1ccc(-c2nc(N3CCOCC3)c3cnn(C4CCN(C(=O)OC)CC4)c3n2)cc1 | -59.1 ± 10% |
| CCN1CCN(c2ccc(Nc3cc(N(C)C(=O)Nc4c(Cl)c(OC)cc(OC)c4Cl)ncn3)cc2)CC1 | 12.2 ± 5.4% |
| COc1cc(Nc2nccc(-c3cnn4ncccc34)n2)cc(OC)c1 | -13.8 ± 16% |
| COc1cccc(-n2ncc3c(N/N=C/c4ccc(S(C)(=O)=O)cc4)ncnc32)c1 | -2.76 ± 9.3% |
| CN1CCN(c2nc(C3=C(c4c[nH]c5ccccc45)C(=O)NC3=O)c3ccccc3n2)CC1 [Sotrastaurin (AEB071)] | 44.8 ± 28% |
| COc1ccc(-c2cc3c(C)nc(N)nc3n([C@H]3CC[C@H](OCCO)CC3)c2=O)cn1 | 12.2 ± 9.5% |
| COc1cc2ncnc(Nc3ccc(O)c(Br)c3)c2cc1OC | 13.4 ± 5.2% |
